Compound activity: PubChem BioAssay, National Center for Advancing Translational Sciences (NCATS)
Mm-Cpn inhibitor: inhibitors of Methanococcus maripaludis chaperonin TRiC (MmCpn); 330,000 tested, 0.031% active; AID 504842; purified Mm-Cpn ATPase, ADP Transcreener TR-FRET; Potency, µM (top dose mostly 76.9 µM), without a hit: at the top dose activity, negative = inhibition, usual class: inhibitors; note: potency is the fitted concentration of half-maximal effect; % is set by controls: 0 for no effect and ±100 for the full control effect; nearly all actives have a fitted effect of over 80% in size
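ATPase read-out: TR-FRET ADP immunoassay (anti-ADP Eu cryptate vs ADP-d2), ex 320 nm, em 590/665 nm; signal drops as ADP forms. Enzyme 25 nM, ATP 10 uM, 30 min at 37°C after 10 min compound preincubation.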
Akt phos inh: blocks phosphorylation of Akt; activity change, % for hits at 50 µM; AID 651550; Neuro2A IGF-stimulated pAkt S473 HTRF, 20 min; stronger effect = lower value; 360,000 tested, 0.32% active; in the data active = activity change below about -80%; inconclusive = mostly about -51% to -80%; note: % is set by controls: 0 for no effect and ±100 for the full control effect
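Neuro2A cells in DMEM with 0.5% FBS, overnight at 37 deg C, given compound at single 50 µM final, then IGF (6 nM final) for 20 min at 37 deg C. Lysed; phospho-Akt Ser473 by HTRF after 24 h, 665/615 ratio.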
CCT chaperon mod: changes cytosolic chaperonin activity; activity change, % (concentration not given with the values), hits read low; 360,000 tested, 0.3% active; purified chaperonin ATPase assay, HTRF ADP detection, 30 min; in the data active = activity change below about -30%; note: % is set by controls: 0 for no effect and ±100 for the full control effect
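ATPase activity: ADP formed was measured by HTRF Transcreener (665/615 nm ratio) after 30 min at 37 deg C with 10 uM ATP. Compounds screened at one 76 uM concentration against 40 or 20 nM TRiC in Tris pH 7.4/KCl/MgCl2/DTT buffer.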
Epigenetic derep: derepresses silenced GFP reporter in murine cells; murine LDR cells, GFP reporter derepression, 30 h; Potency, µM (titrated, usually from 53.9 µM), for inactives: at the highest dose GFP activation, actives largely listed as activators; 280,000 tested, 0.2% active; AID 1865; note: potency is the fitted concentration of half-maximal effect; % of control where 0% means no effect; nearly all actives have a fitted effect of over 60% in size
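Reporter derepression read as number of fluorescent GFP-positive objects, 20-120 um in size, counted by laser-scanning cytometer. Mouse LDR line with an epigenetically silenced CMV-GFP locus; compound incubation 30 h, 37 C.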
uPA generation: cell surface uPA generation inhibition. cell surface uPA generation assay, qHTS. Potency, µM (highest dose often 38.3 µM), without a hit: at the highest dose activity change, negative = inhibition, usual class: inhibitors. 330,000 tested, 0.31% active; active = well fitted inhibition curve with a large enough effect; inconclusive = small, poorly fitted or top-dose-only effect; inactive = no such curve, though single readings can be large or run the other way; tested in mouse RAW 264.7 cells; note: potency is the fitted concentration of half-maximal effect; % is set by controls: 0 for no effect and ±100 for the full control effect; nearly all actives have a fitted effect of over 55% in size
MBNL1-CUG inh: blocks human MBNL1 binding to CUG repeat RNA; 280,000 tested, 0.036% active; Q9NR56; Potency, µM (highest dose often 57.5 µM), for the others: at the highest dose activity change, negative = inhibition, hits mostly inhibitors; TR-FRET MBNL1-His/biotin-(CUG)12 binding, 665/545 ratio; AID 2675; active = well fitted inhibition curve with a large enough effect in the signal ratio, with a control signal flat, not every such curve was filed as active; inconclusive = small, poorly fitted or top-dose-only effect, or effect the other way, or a change in a side signal; inactive = no such curve, though single readings can be large or run the other way; the % refers to the signal ratio; note: potency is the fitted concentration of half-maximal effect; % is set by controls: 0 for no effect and ±100 for the full control effect
Target sequence (Q9NR56 whole entry, looked up): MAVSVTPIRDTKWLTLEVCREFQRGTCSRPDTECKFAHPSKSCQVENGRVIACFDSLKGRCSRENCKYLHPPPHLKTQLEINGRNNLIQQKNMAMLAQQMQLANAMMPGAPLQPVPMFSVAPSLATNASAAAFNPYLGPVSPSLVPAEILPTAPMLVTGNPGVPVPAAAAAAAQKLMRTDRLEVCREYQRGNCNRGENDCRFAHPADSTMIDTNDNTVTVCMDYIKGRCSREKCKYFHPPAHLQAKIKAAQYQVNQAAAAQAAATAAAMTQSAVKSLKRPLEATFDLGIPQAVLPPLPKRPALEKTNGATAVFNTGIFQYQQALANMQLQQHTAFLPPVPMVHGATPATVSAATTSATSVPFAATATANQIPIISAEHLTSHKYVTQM
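MBNL1-His + Biotin-(CUG)12, cpd titration 92 nM–58 uM; Tb anti-His Ab 0.055 ng/ul, SA-XL665 5 nM (final); 60 min RT; ratiometric 665/545 nm, Ex 340 nm; normalized to buffer and full-complex controls.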
An asterisk follows results filed as active; i = inactive; ? = inconclusive; / = no result shown. The list is not random: actives were taken first. Their share in the collection is about 0.97%. Unless noted, calls come from the whole dose curve; as a rule, active = well fitted curve in the direction sought with a large enough effect; inconclusive = small, poorly fitted or top-dose-only effect, or another doubt; inactive = no such curve, though single readings can be large; an effect the other way counts as inactive or inconclusive.

SMILES	Mm-Cpn inhibitor	Akt phos inh	CCT chaperon mod	Epigenetic derep	uPA generation	MBNL1-CUG inh
O=C(CCn1c(=S)[nH]c2cc3c(cc2c1=O)OCO3)NCCc1ccccc1Cl	/	i	0.3	/	/	/
Cc1cccc(CCN2C(N(C)C)=NC[C@@H]2CC(C)C)c1	-2.1%	i	-0.4	/	?	/
COc1ccc(-c2cc(=O)c3ccccc3o2)cc1	-7.5%	i	-45.8*	0.4%	?	15.0%
COc1cc(CCC(=O)OCC(=O)Nc2sccc2C(N)=O)cc(OC)c1OC	0.3%	i	-3.6	/	-5.0%	/
COc1ccc(/C(O)=C/c2nc3ccc(C(=O)NCCc4cccc(C)c4)cc3[nH]c2=O)cc1OC	-1.5%	i	-0.3	17.8µM*	3.9%	1.7%
Cn1c(Cl)c(/C=N/OC(=O)c2ccc(Cl)cc2)c2ccccc21	3.3%	i	1.8	-1.0%	-11.3%	-1.4%
Cn1c(C(=O)N2CCCC(Nc3ccc(F)cc3)C2)cc2ccccc21 (stereo not given)	-0.7%	i	1.6	/	1.1%	-0.7%
c1coc(CN(Cc2cccs2)Cc2nnnn2C2CCCCC2)c1	0.1%	i	3.5	-0.8%	6.4%	-8.5%
CCc1nnc(NC(=O)CSc2nccn2-c2ccccc2)s1	4.5%	i	-38.4*	3.0%	2.5%	-0.4%
CC1Sc2ccc(S(=O)(=O)N3CCC(C(=O)NCc4ccco4)CC3)cc2NC1=O (stereo not given)	3.1%	i	-33.8*	/	-1.6%	-1.8%
Cc1sc2c3ccsc3ccc2[n+]1C	-3.3%	i	-0.9	-1.2%	2.7%	-20.4%
CC(=O)c1ccc[nH]1	/	/	/	-1.0%	/	/
CSc1nc(Sc2ccccc2Cl)c2ccccc2n1	-25.1%	/	-76.7*	0.0%	-10.4%	11.9%
NC(=O)CC12CC3CC(C1)CC(CC(N)=O)(C3)C2	-0.9%	-82.1%*	-2.3	2.8%	/	-0.5%
CCCCC(=O)c1ccc(O)cc1	-1.4%	i	2.5	-1.0%	-4.9%	3.4%
COc1ccc(-n2c(NNC(C)=O)nc3sc4c(c3c2=O)CCCC4)cc1	-2.5%	i	-5.4	/	7.94µM*	9.5%
Cn1ccnc1SCC(=O)Nc1cccc2ccccc12	2.4%	i	-1.3	-4.2%	-0.1%	0.6%
Cc1cccc(NC(=O)Cn2c(=O)n(Cc3ccco3)c(=N)c3c4c(sc32)COC(C)(C)C4)c1	?	i	-0.5	-3.1%	-3.1%	-10.7%
COc1ccc2[nH]cc(C(=O)CN3CC(C)CC(C)C3)c2c1 (stereo not given)	0.3%	i	0.3	/	-6.4%	-8.7%
CC1(CCc2ccccc2)NC(=O)N(CC(=O)Nc2c(F)cccc2F)C1=O (stereo not given)	-3.3%	i	-50.8*	/	-12.0%	/
Cc1ccc(Cl)cc1NS(=O)(=O)c1ccc2oc(=O)ccc2c1	-1.6%	i	-1.0	/	-2.6%	2.0%
COc1ccc(-c2cc(=O)c3c(O)c(OC)c(O)cc3o2)cc1	/	i	0.4	1.6%	10µM*	11.9%
Cc1cccc(C(=O)N(Cc2nc(-c3ccc(Cl)cc3)no2)C(C)C)c1	/	/	/	-1.1%	/	/
CC1=CC(C)(C)N=C(Nc2ccc(C)cc2)S1	-0.6%	i	3.5	4.0%	-27.0%	-14.1%
c1cnc(SCCOc2ccc3c(c2)CCC3)nc1	0.5%	-117.5%*	-3.1	0.8%	3.3%	-2.6%
SMILES	Mm-Cpn inhibitor	Akt phos inh	CCT chaperon mod	Epigenetic derep	uPA generation	MBNL1-CUG inh
Cc1cc(NC(=O)CSc2ncccn2)no1	2.5%	i	-6.6	1.1%	15.5%	-2.5%
CCCN1C(=O)c2ccc(C(=O)Nc3nccs3)cc2C1=O	1.4%	-110.5%*	-2.5	0.9%	2.2%	?
CCOC1(/N=C(\C)NS(=O)(=O)c2ccc(Cl)cc2)C(C)=CC(=O)C=C1C	0.6%	i	-70.5*	-5.3%	1.7%	-15.0%
CCc1nc2sc3c(N4CCC(C)CC4)ncnc3c2c2c1CCCC2	/	/	/	1.8%	/	/
COC(=O)c1sc(-c2cccs2)cc1NC(=O)/C=C/C(=O)O	?	i	-41.9*	-1.2%	-11.8%	?
O=C(Nc1ccc(Cl)c(Cl)c1)C1C2C=CC3(O2)C1C(=O)N(CCN1CCCCC1)C3C(=O)NC1CCCCC1 (stereo not given)	-0.4%	i	0.7	/	-12.4%	-4.9%
Cn1cnc(S(=O)(=O)N2CCN(c3ccccc3)CC2)c1	0.4%	/	-78.1*	/	-8.7%	-1.8%
COc1ccccc1NC(=O)c1oc2ccccc2c1NC(=O)c1cc(OC)c(OC)c(OC)c1	/	-93.5%*	-1.9	/	/	/
CSc1ccccc1-c1n[nH]c(=S)o1	?	i	-1.1	-0.4%	1.9%	?
Cn1cc(C(=O)Nc2cccc(F)c2)cn1	-2.6%	-121.8%*	2.1	-1.1%	9.2%	-7.1%
CNC(=O)Nc1ccc2nc(C)sc2c1	0.5%	i	0.7	-6.2%	15.9%	-15.2%
Cc1ccnc(NC(=O)C2CCN(S(=O)(=O)c3ccc(Cl)c(C(F)(F)F)c3)CC2)c1	-0.8%	i	-1.2	/	0.9%	/
CC(C)(C)OC(=O)N(Cc1ccccc1)Cc1ccc(OCc2cccc(NC(=O)C3CC3)c2)cc1	/	i	-1.0	/	20.1%	/
Cc1c(Cl)cccc1NC(=O)c1ccc2nc(C(C)C)oc2c1	/	/	/	3.4%	/	/
COc1ccc(CCn2cc3c(c2-c2ccccc2Br)c(=O)n(C)c(=O)n3C)cc1OC	/	/	/	-3.0%	/	/
Brc1ccc(-c2csc(N3CCCCC3)n2)cc1	3.4%	/	/	/	/	/
COc1cccc(NC(=O)CSc2ncc(S(=O)(=O)c3ccc(C)c(C)c3)c(=O)[nH]2)c1	/	/	/	0.8%	/	/
C[C@@H]1ON(C)[C@H]2C[C@H]3c4[nH]c5ccc(-c6ccc7c(c6)OCO7)cc5c4CCN3C[C@@H]12	/	i	-72.9*	/	/	/
CCCN1C(=O)/C(=C/c2ccc(N3CCCC3)c(C)c2)NC1=S	-0.6%	i	-0.9	1µM*	-3.1%	?
COc1ncc(-c2c(-c3ccccc3OC)sc3ccccc23)cn1	/	i	0.0	/	/	/
COc1ccc(Nc2nc(-c3sc(C)nc3C)cs2)c(OC)c1	-12.0%	i	-14.1	/	4.47µM*	?
CC(=O)Nc1sc(/C(C#N)=C\c2cccc(Cl)c2)nc1-c1ccc(C)cc1	-1.8%	i	-2.0	7.94µM*	-3.5%	/
CCC(C)(C(=O)NC1CCCC1)N(C(=O)Cc1cccs1)c1c(C)n(C)n(-c2ccccc2)c1=O (stereo not given)	-1.1%	i	2.3	0.1%	3.3%	-0.8%
CCN(CC)C(=O)CSc1nnc(SC(C)C(=O)NC2CC2)s1 (stereo not given)	0.6%	i	-5.1	/	2.1%	/
Cc1ccc(/C=N/N2CCN(C3c4ccccc4-c4ccccc43)CC2)s1	0.1%	i	-55.9*	-1.0%	3.8%	2.3%
Cc1ccc(NC2=C([N+](=O)[O-])CS(=O)(=O)C2)cc1	-0.2%	i	-3.0	7.8%	/	4.1%
